# Laboratory results taken from ChEMBL document CHEMBL1156829.
# The full ranking holds about 5,400 compounds; the median of “IFI” is about 2, and the highest 2% start at about 22. The sample holds the highest values, similar compounds and a random draw of the others, so the mix is not that of the screen.
# Assay: NOVARTIS: Inhibition Frequency Index (IFI) - the number of HTS assays where a compound showed > 50% inhibition/induction, expressed as a percentage of the number of assays in which the compound was tested.
# Assay type: functional
row,Compound,IFI
1,CCC(=O)CC(O)C[C@@H](C)C[C@H](NC(=O)[C@@H]1C[C@H](C)CN1C(=O)/C=C/[C@@H](C)CC)C(=O)N[C@H](C(=O)NC(C)(C)C(=O)N[C@@H](CC(C)C)C(=O)N[C@@H](CC(C)C)C(=O)NC(C)(C)C(=O)NC(C)(C)C(=O)NCCC(=O)N[C@@H](C)CN(C)C)[C@H](O)C(C)C (some centres not stated),12.1%
2,Nc1ccc(-c2nc3cc(-c4ccc5[nH]c(-c6ccc(N)cc6)nc5c4)ccc3[nH]2)cc1,27.3%
3,Cc1nc([P+](c2ccccc2)(c2ccccc2)c2ccccc2)c(SCc2ccccc2)o1,21.6%
4,CC(=O)Nc1ccc(NC2=CC(=NS(=O)(=O)c3ccccc3)c3ccccc3C2=O)cc1,7.69%
5,COc1ccc2c(c1)C(C)=CC(C)(C)N2C(=O)CSc1nnc(-c2ccc(C)cc2)o1,0%
6,CCOc1cc(-c2nnc3[nH]c(=O)n(C)c(=O)c3n2)ccc1OC(C)C,4.44%
7,Cc1ccc2nc(-c3ccc(O)cc3)oc2c1,7.14%
8,CC(=O)N(Cc1ccc(F)cc1)C1=C(NCCc2ccccc2)C(=O)c2ccccc2C1=O,8.33%
9,COc1ccc2cc(CNCCc3cccc(Cl)c3)c(N3CCC(=O)N(CCN(C)C)CC3)nc2c1,9.73%
10,CC(C)NC(=O)c1ccc2c(c1)N=C(c1ccccc1)N(C1CC1)C2,2.47%
11,CC[n+]1c(/C=C/C=C2\N(C)c3ccccc3C2(C)C)n(-c2ccccc2)c2cc(Cl)ccc21,33.3%
12,CC[n+]1c(C=CN(C)c2ccccc2)sc2ccc(Cl)cc21,9.09%
13,CC[n+]1c(C=CC=C2N(C)c3ccccc3C2(C)C)sc2ccccc21,28.6%
14,CCCN(C(=O)Nc1c(C(C)C)cccc1C(C)C)C(CC)c1nc2ccccc2c(=O)n1-c1cccc(C)c1 (configuration not stated),0.943%
15,O=C(CN(CCN1CCOCC1)S(=O)(=O)c1ccccn1)N1CCN(C(c2ccccc2)c2ccccc2)CC1,0%
16,COc1cc2c(-c3cc(Br)ccc3O)nc3c(c(-c4ccccc4)nn3-c3ccccc3)c2cc1OC,3.03%
17,C[n+]1c2ccccc2nc2ccc(NC3CCCCC3N)cc21 (configuration not stated),23.1%
18,CCOc1ccc(-c2noc(-c3ccncc3)n2)cc1OCC,0%
19,CC[n+]1c(/C=C2\C=Cc3cc(C)ccc3N2C)ccc2cc(C)ccc21,15.4%
20,COc1ccc(C(=O)Nc2ccc(-c3nc4ccc(NC(=O)c5ccc(OC)cc5)cc4[nH]3)cc2)cc1,12.8%
21,CCCCN(C)Cc1cc(-c2cccc(OC)n2)ccc1O,3.42%
22,CC(=O)NC(CO)C(O)c1ccc([N+](=O)[O-])cc1 (configuration not stated),0%
23,O=C(NC(=C(Cl)Cl)[P+](c1ccccc1)(c1ccccc1)c1ccccc1)c1ccc(F)cc1,27.3%
24,CCOc1ccc(S(=O)(=O)N=C2C=C(Nc3ccc(O)cc3)C(=O)c3ccccc32)cc1,15.4%
25,CCCCc1c(C)nc2c(OC)cccc2c1O,0%
26,CC(C)CNCc1cc(-c2ccc(F)cc2)ccc1O,0.98%
27,CC1C/C(=C/c2ccncc2)C(=O)/C(=C/c2ccncc2)C1 (configuration not stated),33.3%
